A selection: hits, their analogues and other compounds. The true share with any hit is near 2.4%.
LEDGF integ inh – blockers of LEDGF/p75-dependent integrase strand transfer – biochemical, TR-FRET, high throughput, primary screen | TR-FRET IN-LEDGF/p75 DNA integration, Eu/Cy5 | HIV-1 integrase (with human LEDGF/p75) | actives 0.64% (n = 370,000) | inhibition, % at 3.7 µM;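 active means inhibition above the screen-wide mean plus 3 SD, cut at about 13% in these data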;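 further: signal is the Cy5 over europium emission ratio at 671 and 618 nm; 0% = plate median of compound wells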
PLCg1 inh – PLC-gamma1 enzyme inhibitors, primary screen, biochemical, fluorescence, purified enzyme | AID 720700, 2013 | inhibition, % at 12.2 µM | fluorogenic substrate | actives 0.84% (n = 370,000); in the data active means inhibition above about 9.5%
MBD2 DNA inh – inhibitors of MBD2 binding to methylated DNA, primary screen, biochemical, TR-FRET, DNA-binding domain, human; MBD2 binding to methylated oligonucleotide; actives 0.31% (n = 370,000); AID 686964, 2013; Methyl-CpG-binding domain protein 2 (Homo sapiens), Q9UBB5; inhibition, % at 4.4 µM; in the data active means inhibition above about 13%
PLC-beta3 inh – human PLC-beta3 inhibitors, primary screen, biochemical, fluorescence | 1-phosphatidylinositol 4,5-bisphosphate phosphodiesterase beta-3 (Homo sapiens), Q01970 | Purified PLC-beta3, fluorogenic substrate | inhibition, % at 12.2 µM | actives 0.18% (n = 370,000) | AID 720704, 2013; in the data active means inhibition above about 11%;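 further: 0% = median of compound wells on plate and 100% = full blocker control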
UHRF1 MBD2 ctr – UHRF1 methylated DNA binding inhibitors, primary screen, counter-screen for MBD2 inhibitor project, biochemical, TR-FRET, human UHRF1, single concentration. AID 687016, 2013. inhibition, % at 4.4 µM. actives 0.75% (n = 370,000). E3 ubiquitin-protein ligase UHRF1 (Homo sapiens), Q96T88. UHRF1 binding to methylated oligo; in the data active means inhibition above about 21%;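 further: UHRF1 SRA domain binding a hemimethylated CpG hairpin DNA probe; 0% = median of test compound wells and 100% = reference inhibitor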
Target sequence (Q96T88 whole entry, looked up, the tested form may be a part): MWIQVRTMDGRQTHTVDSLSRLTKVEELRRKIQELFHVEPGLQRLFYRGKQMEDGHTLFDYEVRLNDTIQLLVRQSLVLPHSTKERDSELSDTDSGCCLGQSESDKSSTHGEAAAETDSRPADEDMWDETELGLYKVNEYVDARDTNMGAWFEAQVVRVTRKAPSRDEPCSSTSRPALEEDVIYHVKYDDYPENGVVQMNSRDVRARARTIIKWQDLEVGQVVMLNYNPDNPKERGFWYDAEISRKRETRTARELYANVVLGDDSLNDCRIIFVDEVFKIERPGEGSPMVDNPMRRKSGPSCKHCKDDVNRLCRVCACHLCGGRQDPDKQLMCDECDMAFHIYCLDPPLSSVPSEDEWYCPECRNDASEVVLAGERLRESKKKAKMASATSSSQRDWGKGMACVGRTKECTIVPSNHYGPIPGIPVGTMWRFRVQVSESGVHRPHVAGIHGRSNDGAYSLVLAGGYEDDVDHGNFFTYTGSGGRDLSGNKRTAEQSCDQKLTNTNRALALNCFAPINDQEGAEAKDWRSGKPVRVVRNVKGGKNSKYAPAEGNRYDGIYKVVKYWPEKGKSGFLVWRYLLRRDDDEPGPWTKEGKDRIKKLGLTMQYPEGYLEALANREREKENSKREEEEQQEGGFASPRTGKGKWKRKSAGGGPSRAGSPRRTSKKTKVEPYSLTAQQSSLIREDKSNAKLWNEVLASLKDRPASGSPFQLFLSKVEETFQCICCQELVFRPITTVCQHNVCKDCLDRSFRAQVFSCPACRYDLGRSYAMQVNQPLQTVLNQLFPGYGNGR
* = called active by the depositor.

How did CC(C)c1ccc(S(=O)(=O)/N=C2\C=C(NS(=O)(=O)c3ccccc3)C(=O)c3ccccc32)cc1 do in these assays?
LEDGF integ inh: 25*; PLCg1 inh: 1; MBD2 DNA inh: -16; PLC-beta3 inh: -11; UHRF1 MBD2 ctr: -4

Results for COc1ccc(-c2nc3ccc(C)cn3c2Cc2ccsc2)cc1OC ?
LEDGF integ inh: -3; PLCg1 inh: -47; MBD2 DNA inh: 10; PLC-beta3 inh: -70; UHRF1 MBD2 ctr: 22*

How did COc1ccc(N2CCN(C(=O)C3CCCN(S(=O)(=O)c4ccc5c(c4)oc(=O)n5C)C3)CC2)cc1 (stereo not drawn) do in these assays?
LEDGF integ inh: -7; PLCg1 inh: 5; MBD2 DNA inh: 3; PLC-beta3 inh: 0; UHRF1 MBD2 ctr: 2

How did CCOc1cc(/C=C2\C(=N)N3N=C(S(=O)(=O)CC)SC3=NC2=O)ccc1OC(=O)c1ccco1 do in these assays?
LEDGF integ inh: 1; PLCg1 inh: 4; MBD2 DNA inh: 3; PLC-beta3 inh: -14; UHRF1 MBD2 ctr: 1

How did COc1ccc(CC(=O)N2N=C(C)CC2(O)c2cccnc2)cc1 (stereo not drawn) do in these assays?
LEDGF integ inh: 0; PLCg1 inh: 0; MBD2 DNA inh: -2; PLC-beta3 inh: -3; UHRF1 MBD2 ctr: 3

What do the screens show for `O=C(Nc1cccc(NC(=O)c2ccc(F)cc2)c1)c1ccc(F)cc1`?
LEDGF integ inh: -4; PLCg1 inh: 0; MBD2 DNA inh: -7; PLC-beta3 inh: -9; UHRF1 MBD2 ctr: -3

What do the screens show for `COc1ccccc1OCC(=O)NCCSCc1ccccc1Cl`?
LEDGF integ inh: 2; PLCg1 inh: -3; MBD2 DNA inh: 5; PLC-beta3 inh: -1; UHRF1 MBD2 ctr: 25*

Results for CCOC(=O)CN1C(=O)c2ccccc2C1=O ?
LEDGF integ inh: -2; PLCg1 inh: 0; MBD2 DNA inh: 0; PLC-beta3 inh: 2; UHRF1 MBD2 ctr: -1

How did CCCCN1CN2Cc3cc(OC)ccc3C2CS1(=O)=O (stereo not drawn) do in these assays?
LEDGF integ inh: 0; PLCg1 inh: -9; MBD2 DNA inh: -5; PLC-beta3 inh: -10; UHRF1 MBD2 ctr: -4

What do the screens show for `CCCC1CCC2(CC1)CCC2OC(=S)Nc1cccc(Cl)c1` (stereo not drawn)?
LEDGF integ inh: 3; PLCg1 inh: 2; MBD2 DNA inh: 6; PLC-beta3 inh: -2; UHRF1 MBD2 ctr: 2

What do the screens show for `CCc1noc(C)c1C(=O)NNC(=O)c1nn(C)c(=O)c2ccccc12`?
LEDGF integ inh: -5; PLCg1 inh: 0; MBD2 DNA inh: 2; PLC-beta3 inh: -9; UHRF1 MBD2 ctr: 30*

What do the screens show for `N#Cc1c(N)sc2c1CCCCCC2`?
LEDGF integ inh: 0; PLCg1 inh: -3; MBD2 DNA inh: -3; PLC-beta3 inh: -5; UHRF1 MBD2 ctr: -5

Results for Cc1ccccc1CS(=O)(=O)Cc1ccc(C(=O)Nc2ccc(F)cc2)o1 ?
LEDGF integ inh: 5; PLCg1 inh: 6; MBD2 DNA inh: 0; PLC-beta3 inh: 2; UHRF1 MBD2 ctr: 2

Results for NC(=O)c1ncn([C@@H]2O[C@H](CNCc3cccc4c3sc3ccccc34)[C@@H](O)[C@H]2O)n1 ?
LEDGF integ inh: -2; PLCg1 inh: -1; MBD2 DNA inh: 9; PLC-beta3 inh: 3; UHRF1 MBD2 ctr: 22*

Results for Cc1cc(CSc2ccccc2)ccc1NC(=O)c1ccc(Br)cc1 ?
LEDGF integ inh: 0; PLCg1 inh: 0; MBD2 DNA inh: -3; PLC-beta3 inh: 1; UHRF1 MBD2 ctr: 33*

What do the screens show for `Cc1c(C(=O)OCC(=O)NCCc2ccc(S(N)(=O)=O)cc2)oc2ccccc12`?
LEDGF integ inh: -1; PLCg1 inh: 0; MBD2 DNA inh: 3; PLC-beta3 inh: -5; UHRF1 MBD2 ctr: 37*

Results for CC(C)C[C@H]1COc2cc(Br)ccc2S(=O)(=O)N1Cc1cn(Cc2ccc(C(F)(F)F)cc2)nn1 ?
LEDGF integ inh: 1; PLCg1 inh: -2; MBD2 DNA inh: -6; PLC-beta3 inh: 0; UHRF1 MBD2 ctr: 1

Results for Cc1sc2nc(COC(=O)c3c(F)cccc3F)[nH]c(=O)c2c1C ?
LEDGF integ inh: -1; PLCg1 inh: -2; MBD2 DNA inh: 4; PLC-beta3 inh: -6; UHRF1 MBD2 ctr: 38*

What do the screens show for `COc1ccc(C(=O)OCC(=O)c2ccc3c(c2)NC(=O)CO3)cc1OC`?
LEDGF integ inh: 3; PLCg1 inh: 0; MBD2 DNA inh: -3; PLC-beta3 inh: 1; UHRF1 MBD2 ctr: 58*

How did O=C(N/N=C/C=C/c1ccccc1[N+](=O)[O-])c1cccs1 do in these assays?
LEDGF integ inh: 5; PLCg1 inh: 7; MBD2 DNA inh: -2; PLC-beta3 inh: 2; UHRF1 MBD2 ctr: -1

How did CN(C)c1ccc(Cc2cc3c(O)ccc(O)c3cc(Cc3ccc(N(C)C)cc3)c2=O)cc1 do in these assays?
LEDGF integ inh: 63*; PLCg1 inh: 9; MBD2 DNA inh: 35*; PLC-beta3 inh: -8; UHRF1 MBD2 ctr: 51*

What do the screens show for `CC(C)C[C@@H](CNCC(=O)[C@H](CC(=O)O)NC(=O)c1[nH]cnc1C(=O)N[C@H](CN)CC(C)C)NC(=O)c1nc[nH]c1C(=O)N[C@@H](C)C(=O)O`?
LEDGF integ inh: -2; PLCg1 inh: -2; MBD2 DNA inh: 12; PLC-beta3 inh: -3; UHRF1 MBD2 ctr: 22*

What do the screens show for `CC(COc1cccc(C#N)c1)CN1CCC(C(O)(c2ccccc2)c2ccccc2)CC1` (stereo not drawn)?
LEDGF integ inh: 8; PLCg1 inh: 5; MBD2 DNA inh: -1; PLC-beta3 inh: 9; UHRF1 MBD2 ctr: 4

How did COc1ccc(/C(C)=N/Nc2ncc(Cl)cc2Cl)c(O)c1 do in these assays?
LEDGF integ inh: 1; PLCg1 inh: -4; MBD2 DNA inh: 6; PLC-beta3 inh: -5; UHRF1 MBD2 ctr: 24*

How did COC(=O)[C@]12C[C@H](CC(=O)NCCCN3CCCC3=O)C(=O)N(Cc3ccc(Cl)cc3Cl)C1=C[C@H](C(C)C)O[C@@H]2C1CC1 do in these assays?
LEDGF integ inh: -5; PLCg1 inh: 1; MBD2 DNA inh: 8; PLC-beta3 inh: -2; UHRF1 MBD2 ctr: -2

Results for O=C(COc1ccc(Br)cc1)NNC(=O)c1cc(S(=O)(=O)N2CCOCC2)ccc1Cl ?
LEDGF integ inh: 35*; PLCg1 inh: 0; MBD2 DNA inh: -3; PLC-beta3 inh: -10; UHRF1 MBD2 ctr: -2

Results for Cc1cc(NC(=O)CSc2nnc(-c3ccccc3)n2C)no1 ?
LEDGF integ inh: 4; PLCg1 inh: 0; MBD2 DNA inh: 2; PLC-beta3 inh: -1; UHRF1 MBD2 ctr: 2

How did Cc1occc1-c1nnc(SCC(=O)Nc2nc3ccccc3s2)o1 do in these assays?
LEDGF integ inh: 3; PLCg1 inh: 2; MBD2 DNA inh: -1; PLC-beta3 inh: 2; UHRF1 MBD2 ctr: 23*

Compound activity from PubChem BioAssay.
